# The panel holds about 79,000 compounds, 15% with a hit somewhere; the sample as a whole holds those more often. A number with no mark means an inactive call. The source made the active and inactive calls. No stated cut-off is given here; in the data, active means growth inhibition above about 70%; inactive means the rest.
# Experiments:
# [1] = NCI Yeast Anticancer Drug Screen. Data for the wt2 strain (AID 169);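 further: 0% = growth of vehicle-treated yeast cultures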; settings: S. cerevisiae wt2 strain growth inhibition, active compounds read high
# How it was run: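 Growth of compound-treated yeast is measured and expressed as inhibition relative to vehicle-only controls.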
# [2] = NCI Yeast Anticancer Drug Screen. Data for the mlh1 strain (AID 171);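 further: 0% = growth of vehicle-treated control cultures of the same strain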; settings: S. cerevisiae mlh1 strain growth inhibition, active compounds read high
# How it was run: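 Test agents were incubated with yeast bearing a defined DNA damage repair or cell cycle control alteration; values are growth inhibition normalised to vehicle-treated cultures.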
# [3] = NCI Yeast Anticancer Drug Screen. Data for the sgs1 strain (AID 173);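 further: 0% = growth of vehicle-only control cultures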; settings: S. cerevisiae sgs1 mutant, active compounds read high
# How it was run: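 Strain with an altered DNA repair or cell cycle pathway exposed to compound. Growth then measured. Value = inhibition versus vehicle control.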
# [4] = NCI Yeast Anticancer Drug Screen. Data for the mlh1 rad18 strain (AID 175); settings: S. cerevisiae mlh1 rad18 strain growth inhibition, active compounds read high
# How it was run: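 A repair-deficient yeast strain is exposed to test compound, and growth is scored relative to vehicle-treated controls.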
# [5] = NCI Yeast Anticancer Drug Screen. Data for the rad18 strain (AID 177); settings: S. cerevisiae rad18 mutant growth inhibition, active compounds read high
# How it was run: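 DNA-repair-defective yeast; compound treatment; growth inhibition scored against vehicle.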
# [6] = NCI Yeast Anticancer Drug Screen. Data for the rad52 strain (AID 147);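 further: 0% = growth of vehicle-treated control cultures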; settings: S. cerevisiae rad52 mutant growth inhibition, active compounds read high
# How it was run: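 Growth of repair-deficient yeast cells was compared between compound-treated and vehicle-treated cultures to give percent inhibition.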
# [7] = NCI Yeast Anticancer Drug Screen. Data for the wt1 strain (AID 149);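 further: 0% = growth of vehicle-treated wt1 cultures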; settings: S. cerevisiae wt1 strain (SPY 50644) growth inhibition, active compounds read high
# How it was run: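 Measured: growth of wt1 yeast under compound versus vehicle treatment, reported as inhibition.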
# [8] = NCI Yeast Anticancer Drug Screen. Data for the rad50EPP+ strain (AID 151);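 further: 0% = growth of vehicle-treated control cultures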; settings: S. cerevisiae rad50 mutant strain, active compounds read high
# How it was run: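 Measured: growth inhibition of rad50EPP+ yeast. Reference: vehicle-treated controls. Screen uses strains with defined genetic alterations in DNA damage repair or cell cycle control.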
# [9] = NCI Yeast Anticancer Drug Screen. Data for the mgt1 strain (AID 153); settings: S. cerevisiae mgt1 mutant growth inhibition, active compounds read high
# How it was run: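 Compounds were applied to mgt1 mutant yeast, and growth was then compared against vehicle-treated control cultures to give percent inhibition.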
# [10] = NCI Yeast Anticancer Drug Screen. Data for the rad50 strain (AID 155);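 further: 0% = growth of vehicle-only cultures of the same strain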; settings: S. cerevisiae rad50 strain growth inhibition, active compounds read high
# How it was run: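 Growth of the mutant yeast was measured after compound exposure and referenced to vehicle-treated cultures.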
# [11] = NCI Yeast Anticancer Drug Screen. Data for the mec2-1 strain (AID 157); settings: S. cerevisiae mec2-1 strain, active compounds read high
# How it was run: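 Compounds were applied to mec2-1 yeast cells. Their growth was then compared with that of vehicle-treated cultures to give growth inhibition.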
# [12] = NCI Yeast Anticancer Drug Screen. Data for the rad14 strain (AID 159);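 further: 0% = growth of vehicle-treated control cultures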; settings: S. cerevisiae rad14 strain growth inhibition, active compounds read high
# How it was run: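 Here, inhibition of yeast growth was measured after compound exposure, using a strain with a genetic defect in DNA damage repair and vehicle-treated cultures as the reference.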
# [13] = NCI Yeast Anticancer Drug Screen. Data for the sgs1 mgt1 strain (AID 161);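 further: 0% = growth of cultures given vehicle only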; settings: S. cerevisiae sgs1 mgt1 strain, active compounds read high
# How it was run: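 Yeast cells carrying a defined DNA-repair defect were exposed to test compounds. Growth inhibition was measured relative to vehicle-treated controls.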
# [14] = NCI Yeast Anticancer Drug Screen. Data for the CLN2oe strain (AID 163);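 further: 0% = growth of vehicle-only control cultures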; settings: S. cerevisiae CLN2oe strain, active compounds read high
# How it was run: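 Cells of an engineered yeast line with disturbed cell-cycle regulation are treated with compound. Inhibition of growth is then calculated relative to the vehicle-treated reference.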
# [15] = NCI Yeast Anticancer Drug Screen. Data for the cln2 rad14 strain (AID 165);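 further: 0% = growth equal to vehicle treated cultures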; settings: S. cerevisiae cln2 rad14 strain, active compounds read high
# How it was run: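 Strain: cln2 rad14 yeast, altered in cell cycle control and DNA damage repair. Read-out: growth inhibition vs vehicle.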
# [16] = NCI Yeast Anticancer Drug Screen. Data for the bub3 strain (AID 167); settings: S. cerevisiae bub3 mutant strain, active compounds read high
# How it was run: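 Whole-cell yeast assay. The mutant strain was incubated with compounds, and growth inhibition was determined by comparison with vehicle-treated cells.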
# [17] = at 5.0 µM (retest, dose inferred, filed as 0.5)
# [18] = at 50.0 µM (retest, dose inferred, filed as 5.0)
smiles,measurement,setting,value
CC(=O)OCc1ccc(O)c(C=O)c1,growth inhibition,[1]; at 1.2 µM,-36%
same,growth inhibition,[1]; at 3.7 µM,-30%
same,growth inhibition,[1]; at 11.0 µM,-28%
same,growth inhibition,[1]; at 33.0 µM,-11%
same,growth inhibition,[1]; at 100.0 µM,32%
same,growth inhibition,[2]; at 1.2 µM,0%
same,growth inhibition,[2]; at 3.7 µM,-7%
same,growth inhibition,[2]; at 11.0 µM,-5%
same,growth inhibition,[2]; at 33.0 µM,24%
same,growth inhibition,[2]; at 100.0 µM,30%
same,growth inhibition,[3]; at 1.2 µM,-11%
same,growth inhibition,[3]; at 3.7 µM,-5%
same,growth inhibition,[3]; at 11.0 µM,10%
same,growth inhibition,[3]; at 33.0 µM,34%
same,growth inhibition,[3]; at 100.0 µM,63%
same,growth inhibition,[4]; [17],26%
same,growth inhibition,[4]; [18],61%
same,growth inhibition,[4]; at 50.0 µM,48.7%
same,growth inhibition,[5]; at 1.2 µM,-13%
same,growth inhibition,[5]; at 3.7 µM,9%
same,growth inhibition,[5]; at 11.0 µM,54%
same,growth inhibition,[5]; at 33.0 µM,83% (active)
same,growth inhibition,[5]; at 100.0 µM,89% (active)
Cc1cc(I)ccc1N,growth inhibition,[6]; at 1.2 µM,24%
same,growth inhibition,[6]; at 3.7 µM,4%
same,growth inhibition,[6]; at 11.0 µM,24%
same,growth inhibition,[6]; at 33.0 µM,92% (active)
same,growth inhibition,[6]; at 100.0 µM,87% (active)
same,growth inhibition,[7]; at 1.2 µM,-8%
same,growth inhibition,[7]; at 3.7 µM,2%
same,growth inhibition,[7]; at 11.0 µM,-8%
same,growth inhibition,[7]; at 33.0 µM,86% (active)
same,growth inhibition,[7]; at 100.0 µM,91% (active)
same,growth inhibition,[8]; at 1.2 µM,-24%
same,growth inhibition,[8]; at 3.7 µM,-11%
same,growth inhibition,[8]; at 11.0 µM,-8%
same,growth inhibition,[8]; at 33.0 µM,20%
same,growth inhibition,[8]; at 100.0 µM,74% (active)
same,growth inhibition,[9]; at 1.2 µM,36%
same,growth inhibition,[9]; at 3.7 µM,5%
same,growth inhibition,[9]; at 11.0 µM,28%
same,growth inhibition,[9]; at 33.0 µM,93% (active)
same,growth inhibition,[9]; at 100.0 µM,85% (active)
same,growth inhibition,[10]; at 1.2 µM,-31%
same,growth inhibition,[10]; at 3.7 µM,-13%
same,growth inhibition,[10]; [17],50%
same,growth inhibition,[10]; at 11.0 µM,-13%
same,growth inhibition,[10]; at 33.0 µM,91% (active)
same,growth inhibition,[10]; [18],79% (active)
same,growth inhibition,[10]; at 50.0 µM,85.6% (active)
same,growth inhibition,[10]; at 100.0 µM,93% (active)
same,growth inhibition,[11]; at 1.2 µM,-3%
same,growth inhibition,[11]; at 3.7 µM,4%
same,growth inhibition,[11]; [17],51%
same,growth inhibition,[11]; at 11.0 µM,-2%
same,growth inhibition,[11]; at 33.0 µM,87% (active)
same,growth inhibition,[11]; [18],87% (active)
same,growth inhibition,[11]; at 50.0 µM,88.2% (active)
same,growth inhibition,[11]; at 100.0 µM,92% (active)
same,growth inhibition,[12]; at 1.2 µM,1%
same,growth inhibition,[12]; at 3.7 µM,-15%
same,growth inhibition,[12]; at 11.0 µM,-1%
same,growth inhibition,[12]; at 33.0 µM,93% (active)
same,growth inhibition,[12]; at 100.0 µM,92% (active)
same,growth inhibition,[13]; [17],-1%
same,growth inhibition,[13]; [18],92% (active)
same,growth inhibition,[13]; at 50.0 µM,89.3% (active)
same,growth inhibition,[14]; at 1.2 µM,-10%
same,growth inhibition,[14]; at 3.7 µM,-15%
same,growth inhibition,[14]; at 11.0 µM,-3%
same,growth inhibition,[14]; at 33.0 µM,79% (active)
same,growth inhibition,[14]; at 100.0 µM,86% (active)
same,growth inhibition,[15]; [17],46%
same,growth inhibition,[15]; [18],93% (active)
same,growth inhibition,[15]; at 50.0 µM,62.1%
same,growth inhibition,[16]; at 1.2 µM,1%
same,growth inhibition,[16]; at 3.7 µM,-7%
same,growth inhibition,[16]; [17],27%
same,growth inhibition,[16]; at 11.0 µM,11%
same,growth inhibition,[16]; at 33.0 µM,90% (active)
same,growth inhibition,[16]; [18],90% (active)
same,growth inhibition,[16]; at 50.0 µM,86.8% (active)
same,growth inhibition,[16]; at 100.0 µM,94% (active)
same,growth inhibition,[1]; at 1.2 µM,-28%
same,growth inhibition,[1]; at 3.7 µM,-10%
same,growth inhibition,[1]; at 11.0 µM,-13%
same,growth inhibition,[1]; at 33.0 µM,88% (active)
same,growth inhibition,[1]; at 100.0 µM,94% (active)
same,growth inhibition,[2]; at 1.2 µM,25%
same,growth inhibition,[2]; at 3.7 µM,13%
same,growth inhibition,[2]; at 11.0 µM,10%
same,growth inhibition,[2]; at 33.0 µM,89% (active)
same,growth inhibition,[2]; at 100.0 µM,92% (active)
same,growth inhibition,[3]; at 1.2 µM,19%
same,growth inhibition,[3]; at 3.7 µM,5%
same,growth inhibition,[3]; at 11.0 µM,4%
same,growth inhibition,[3]; at 33.0 µM,90% (active)
same,growth inhibition,[3]; at 100.0 µM,91% (active)
same,growth inhibition,[4]; [17],41%
same,growth inhibition,[4]; [18],73% (active)
same,growth inhibition,[4]; at 50.0 µM,85.6% (active)
same,growth inhibition,[5]; at 1.2 µM,-18%
same,growth inhibition,[5]; at 3.7 µM,-4%
same,growth inhibition,[5]; at 11.0 µM,-15%
same,growth inhibition,[5]; at 33.0 µM,85% (active)
same,growth inhibition,[5]; at 100.0 µM,87% (active)

# From PubChem BioAssay (NCI)
